Only some compounds are listed: those with a hit (about 3.9% of all), similar ones and a draw of the others.
TROY NFkB inh = inhibitors of TROY-driven NF-kB signaling, primary screen, Q293 LMP1-TROYcd cells, NF-kB luciferase, uHTS. Q293 LMP1-TROYcd NF-kB luciferase reporter, 4 h. inhibition, % at 10 µM. 0.98% of 360,000 active. AID 1347056, 2019;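 active = compounds whose plate-normalised and pattern-corrected inhibition of the luciferase reporter signal at the single screening dose is 50% or more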
TWEAK Fn14 block = inhibitors of TWEAK-Fn14 signaling, primary screen, luciferase reporter cells, uHTS; inhibition, % at 10 µM; 2% of 360,000 active; AID 1159606, 2016; TWEAK-stimulated Fn14 reporter cells, luciferase luminescence, 8 h; in the data active = inhibition above about 50%
CF NFkB block = inhibitors of PAF-induced NF-kB signaling, primary screen, cell-based, GFP fluorescence, uHTS | 0.86% of 360,000 active | inhibition, % at 5 µM | AID 588850, 2011 | KKLEB NF-kB-GFP reporter, GFP fluorescence overnight;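 active = at least 50% inhibition at 5 µM, scaled per plate between neutral and stimulator controls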;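 also: PAF is a Pseudomonas aeruginosa culture filtrate used as stimulus; plate controls were PAF-stimulated DMSO wells for no effect and unstimulated DMSO wells for full effect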
Peg3 prom inh = Peg3 promoter-driven luciferase inhibitors, primary screen, cell-based, HeLa, luciferase luminescence; 1.7% of 360,000 active; HeLa PEG-Prom luciferase reporter, overnight; inhibition, % at 20 µM;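 active = inhibition of at least 50% at 20 µM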
KKLEB cytotox = cytotoxicity in KKLEB CF airway cells, primary screen, cytotoxicity control for CF NF-kB inhibitor project, cell-based, uHTS, fluorescence assay plates; KKLEB CF airway cells viability, ATPlite luminescence, overnight; stronger effect = lower value; cells stimulated with P. aeruginosa culture filtrate; activity change (cytotoxicity), % at 5 µM; 0.36% of 360,000 active; AID 602141, 2011;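 active = corrected activity change at or below -50% at 5 µM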
HIF-2a block = HIF-2a reporter inhibitors, primary screen, luminescence, 786-0 RCC cells. inhibition, % at 18.8 µM. 786-0 RCC cells HIF-2a reporter, luciferase luminescence, overnight. AID 624352, 2012. 0.72% of 360,000 active;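 active = inhibition of the luminescence signal of 40% or more relative to plate controls, in a single-dose primary screen at 18.75 µM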
CF NFkB inh conf = inhibitors of PAF-induced NF-kB signaling, retest, confirmation, cell-based, GFP fluorescence, single concentration; 64% of 1,300 active; shares compounds with CF NFkB block; KKLEB CF airway cells, overnight; AID 602472, 2012; inhibition, % at 5 µM; in the data active = inhibition above about 40%;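 also: stimulus PAF is a Pseudomonas aeruginosa filtrate and not platelet activating factor; plate controls were DMSO wells with stimulus for no effect and unstimulated DMSO wells for full effect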
The depositor's hits bear a star; . = not tested or not shown.

SMILES	TROY NFkB inh	TWEAK Fn14 block	CF NFkB block	Peg3 prom inh	KKLEB cytotox	HIF-2a block	CF NFkB inh conf
Cc1ccc(Cl)c(NC(=O)CN2C(=O)C(C)N(c3ccc(F)cc3)C2=O)c1Cl (stereo unspecified)	5	-26	-41	-4	19	9	.
C[C@@H]1CN([C@H](C)CO)C(=O)c2cc(NC(=O)Nc3ccc(C(F)(F)F)cc3)ccc2O[C@H]1CN(C)S(=O)(=O)c1cccs1	33	42	57*	28	1	33	81*
CCOC(=O)Cc1nnc2c(Nc3ccc(Cl)cc3)nc3nonc3n12	52*	36	51*	49	-21	7	59*
CC(C)CC(NC(=O)CCC(=O)OCC(=O)[C@@]1(O)CCC2[C@@H]3CCC4=CC(=O)C=C[C@]4(C)C3[C@@H](O)C[C@@]21C)C(=O)O (stereo partly specified)	33	-17	83*	-3	30	24	19
CCn1c(=Nc2ccc(N3CCOCC3)cc2)ccc2ccccc21	3	-7	-2	-12	5	6	.
CCN=C1SC(CC(=O)Nc2sc3c(c2C#N)CCCC3)C(=O)N1CC (stereo unspecified)	-1	-18	-2	30	3	-4	.
CCN1CCN(Cc2ccc(NC(=O)c3ccc(C)c(NC(=O)c4csc(-c5ccncc5)n4)c3)cc2C(F)(F)F)CC1	15	-59	71*	-9	-8	22	46*
O=C(NNC(=O)c1cc(-c2ccncc2)nc2ccccc12)Nc1ccc(F)cc1	15	24	-4	-5	-3	1	.
COc1ccc(OC)c(-c2nnc3n2N=C(c2ccc(OC)c(OC4CCOC4)c2)CS3)c1 (stereo unspecified)	27	22	54*	2	-10	20	65*
CC1CCN(Cc2c(C(=O)N/N=C/c3ccc(C(C)(C)C)cc3)nnn2-c2nonc2N)CC1	-3	-73	53*	106*	-41	24	63*
Cc1ccc(NC(=O)CSc2ncnc3ccccc23)cc1S(=O)(=O)N1CCOCC1	53*	71*	56*	19	-21	29	73*
Cc1ccc(S(=O)(=O)CCC(=O)c2ccc(F)cc2)cc1	0	4	85*	32	-44	15	26
O=C1[C@H](Cc2ccccc2)NCCCC[C@H](c2ccco2)N1Cc1ccccc1	-2	8	23	30	-24	-11	.
CC1(C)O[C@@H]2C[C@H]3[C@@H]4C[C@H](F)C5=CC(=O)C=C[C@]5(C)[C@@]4(F)[C@@H](O)C[C@]3(C)[C@]2(C(=O)CO)O1	24	-26	73*	-8	25	21	25
Nc1ncnc(NCc2ccc(F)cc2)c1[N+](=O)[O-]	14	60*	64*	-6	-24	8	64*
COc1ccc(OC)c(NC(=O)c2ccc(CN(c3cc(Cl)ccc3C)S(=O)(=O)c3ccccc3)cc2)c1	3	-14	10	5	-12	6	.
O=C(CCN1C(=O)/C(=C/c2ccccc2Cl)SC1=S)NNC(=O)c1cccnc1	11	-1	7	0	-10	-10	.
Cc1ccccc1N1C(=O)C(Cl)=C(N2CCOCC2)C1=O	2	6	1	13	6	16	.
CC(Sc1nc2ncc(Cl)cc2[nH]1)C(=O)Nc1ccccc1[N+](=O)[O-] (stereo unspecified)	3	3	53*	15	-14	12	3
Nc1cccc2c1C(=O)N(C(=O)/C=C/c1cccc(Br)c1)C2=O	-16	53*	56*	54*	22	12	-67
Cc1c(Cl)cccc1NC(=S)NCCc1ccc(Cl)cc1	13	-13	-1	-8	-6	-17	.
O=C(NCCc1ccc(F)cc1)c1coc(=O)c(Br)c1	-7	90*	81*	48	18	13	83*
Cc1nc(N2CCN(C(=O)c3cccs3)CC2)c2c3c(sc2n1)CCCC3	25	-5	-19	38	12	1	.
Cc1cnc(C=O)c2cccc([N+](=O)[O-])c12	8	14	83*	19	-38	15	65*
